Compounds with a hit are over-represented: about 2.6% of the library has one in this group of screens.
eIF4H inh: human eIF4H binding inhibitors, primary screen, translation initiation inhibitor project, biochemical, uHTS, fluorescence polarization; Eukaryotic translation initiation factor 4H (Homo sapiens), Q15056; eIF4H fluorescence polarization binding assay; inhibition, % at 35 µM; hit rate 0.94% among 290,000; AID 2012, 2009;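 also: calls also rest on retests at 20 µM and on dose response follow-up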
PHOSPHO1 inh: PubChem AID 1565 | Phosphoethanolamine/phosphocholine phosphatase (Homo sapiens), Q8TCT1 | recombinant PHOSPHO1, absorbance phosphatase assay | inhibition, % at 13.3 µM | hit rate 1.1% among 290,000; in the data active = inhibition above about 60%
Target sequence (Q8TCT1 whole entry, looked up): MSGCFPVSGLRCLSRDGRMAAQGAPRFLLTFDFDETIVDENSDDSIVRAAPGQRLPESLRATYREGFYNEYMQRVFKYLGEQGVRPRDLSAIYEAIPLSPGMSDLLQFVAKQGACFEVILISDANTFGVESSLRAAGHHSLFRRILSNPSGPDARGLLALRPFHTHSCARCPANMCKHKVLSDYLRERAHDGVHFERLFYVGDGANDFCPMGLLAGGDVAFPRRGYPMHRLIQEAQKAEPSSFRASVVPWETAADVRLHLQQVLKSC
MLLE-PAM2 inh: inhibitors of PABP1 MLLE–PAM2 peptide binding, primary screen, biochemical, fluorescence polarization, FITC-PAM2, GST-MLLE. Polyadenylate-binding protein 1 (Homo sapiens), P11940. inhibition, % at 20 µM. hit rate 0.36% among 360,000. AID 588489, 2011; in the data active = inhibition above about 35%, passing the limit was not always enough;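 also: plate controls were DMSO wells with GST-MLLE for no effect and wells lacking GST-MLLE protein for full effect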
PABP polyA inh: PABP poly(A) RNA binding inhibitors, primary screen, biochemical, fluorescence polarization, uHTS | inhibition, % at 35 µM | hit rate 1% among 290,000 | AID 2014, 2009;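 also: calls also rest on retests at 20 µM and on dose response follow-up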
CRFR2-BP antag: antagonists of CRF-BP/CRF-R2 complex, primary screen, cell-based, HEK293, calcium dye fluorescence, uHTS | inhibition, % at 11.8 µM | CRF-induced calcium fluorescence | hit rate 0.59% among 350,000;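 active = inhibition of the ligand-induced calcium signal above about 50% at the single tested concentration, limit read from the data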
Active calls of the source: *; ? = inconclusive; / = not tested or not shown; + = active, no number; ! = a repeat was not active. Unless noted, no rule for the calls is given here.

SMILES	eIF4H inh	PHOSPHO1 inh	MLLE-PAM2 inh	PABP polyA inh	CRFR2-BP antag
CCc1ccc(N=C2NC(=O)/C(=C/c3cc(OC)c(OC)c(OC)c3)S2)cc1	4	/	-4	-1	14
COc1ccc(C(N)CCc2ccc(C)o2)cc1 (stereo not drawn)	87	32	-34	38*	5
CN1CCN(C(=S)c2ccc(-c3cc(Cl)ccc3Cl)o2)CC1	5	28	11	-6	5
Cc1nnc(NC(=O)CSc2nnc(Cc3ccccc3)n2-c2ccccc2)s1	-5	12	-12	-11	81*
O=S1(=O)CC(N2CCN(CC3CC3)CC2)CN1CCc1ccccc1 (stereo not drawn)	/	/	-9	/	/
COc1cc(/C=N/N=C2/NC(=O)C(c3ccccc3)S2)ccc1O (stereo not drawn)	-3	67*	-18	-8	-2
O=C(CSc1nnc(-c2ccccc2F)o1)Nc1ccc(N2CCOCC2)cc1	/	/	9	/	-4
Cc1[nH]c(C)c(S(=O)(=O)NCCc2ccccc2)c1C(=O)N1CCCCC1	-2	-4	-12	5	70*
COc1cc(CNc2ncnc3c2ncn3[C@H]2CN(CCN3CCOCC3)C[C@@H](CO)O2)cc(OC)c1OC	/	/	6	/	/
NC1=NC(=O)/C(=C/c2cccc(-c3ccc(S(N)(=O)=O)cc3)c2)S1	90*	31	1	36*	-5
Cc1cccc(-n2nnc(C(=O)NCc3ccc4c(c3)OCO4)c2N)c1	-1	60*	-16	-7	1
NC(=S)N/N=C/c1ccc(-c2ccc(Cl)c(Cl)c2)o1	-8	81*	-20	-4	-18
O=C(Nc1cccc(F)c1)c1ccc(-c2cccnc2)c2ccoc12	/	/	18	/	/
CC1Cc2ccccc2N1Cc1nc2scc(-c3cccs3)c2c(=O)[nH]1 (stereo not drawn)	2	88*	2	28	6
Cc1cccc(C)c1NC(=O)CN(Cc1ccccc1)Cc1ccccc1	/	/	18	/	/
Fc1cccc(NC(=S)Nc2cccnc2)c1	0	4	42*	-7	-3
COc1ccc(CCC(=O)Nc2ccccc2C(F)(F)F)cc1	80*	11	-2	18*	19
O=C(CC(Sc1ccc(Br)cc1)C(=O)O)c1ccc(F)cc1 (stereo not drawn)	-2	6	39*	-6	9
CCOc1ccc(C(CCc2ccccc2)NC(=O)c2ccccc2OC)cc1OCC (stereo not drawn)	-5	28	2	-2	76*
CS(=O)(=O)c1ccc(Nc2nc(C(N)c3ccccc3Cl)cs2)cc1 (stereo not drawn)	/	/	-5	/	/
O=C(O)c1ccc(N/N=C/c2ccc(F)c(F)c2)cc1	-10	-9	-8	-24	4
O=c1[nH]c(=O)n(-c2ccc(F)cc2)c2c1C(C(F)(F)F)(C(F)(F)F)N=C(c1ccc(F)cc1)N2	-2	-8	7	-3	67*
CC(C)c1ccc(NC(=S)NN2CCOCC2)cc1	-3	-1	1	2	50*
Cc1cn(CC(=O)NCCc2c[nH]c3ccccc23)c(=O)[nH]c1=O	/	/	5	/	6
Oc1ccccc1-c1n[nH]c(=S)n1Cc1ccccc1	-7	/	-15	-8	7
SMILES	eIF4H inh	PHOSPHO1 inh	MLLE-PAM2 inh	PABP polyA inh	CRFR2-BP antag
Nc1cc(Nc2ccc(Br)cc2)nc(N)n1	49	20	43*	30	-48
COC(=O)c1ccc(OCC(=O)NC2CCCCCC2)cc1	-2	63*	-4	9	-13
COc1ccc(CC(N)c2csc(NC(=O)C(c3ccccc3)c3ccccc3)n2)cc1 (stereo not drawn)	/	/	-15	/	/
Cn1nc(C(F)(F)F)cc1-c1ccc(/C=C(\C#N)C(=O)c2ccccc2)s1	102	20	-72	19*	-31
Cc1nc(-c2c(C(F)(F)F)noc2-c2ccc(O)cc2O)cs1	-4	4	-5	-11	54*
CC(C)(C)OC(=O)NCCCCCNC(=O)c1[nH]cnc1C(=O)N[C@@H](Cc1ccccc1)C(=O)OCc1ccccc1	109*	26	-5	+	9
Cc1cccc(-c2cnc(C(O)Cc3ccccc3)[nH]2)c1 (stereo not drawn)	/	/	-9	/	/
COc1cc(NS(=O)(=O)c2ccc(NC(=S)NC(=O)c3sc4ccccc4c3Cl)cc2)nc(OC)n1	7	8	48*	15	-8
C=CCn1c(COc2ccccc2)nnc1SCc1ccc(C#N)cc1	-11	39	-28	14	0
CC1=C(C(=O)N(C(C)C)C(C)C)CC(CC(=O)NC2CCCCC2)C(=O)N1Cc1ccc(F)cc1 (stereo not drawn)	/	/	6	/	/
CCCc1nnc(NS(=O)(=O)c2ccc(C)cc2)o1	/	/	27	/	26
CCOC(=O)C1(C)CCCCCN1C(=O)c1ccc(N(C)C)cc1 (stereo not drawn)	/	/	-3	/	/
Cc1cc(NC(=O)NC(=O)c2ccccc2NC(=O)C(C)N)ccc1Oc1ncc(Br)cn1 (stereo not drawn)	/	/	-2	/	-45
CCN(CC)CCSC(=O)C(c1ccccc1)c1ccccc1	/	/	47*	/	/
COc1ccccc1/C=C/C=N/n1c(-c2ccccc2)n[nH]c1=S	12	99*	-24	11	-1
CCN(CC)CCCN1C(=O)C(=O)/C(=C(/O)c2ccc(C)cc2)C1c1ccccn1 (stereo not drawn)	3.1*	-26	-2	56*	1
O=C(O)c1cc(Br)ccc1NN=C1CCCCC1	8	-7	22	49	26
COc1ccc(NC(=O)CSc2ccc(-c3ccco3)nn2)cc1	12	46	17	7	-17
CCc1ccc(-n2c(=S)sc3c(=O)n(-c4ccccc4)c(SCC(=O)O)nc32)cc1	1	38	2	-6	-3
CC1c2ccccc2N(S(=O)(=O)c2ccccc2)C1C (stereo not drawn)	/	/	-11	/	-13
CC1(OC(=O)CCc2ccccc2)C(=O)C=C2C=C(c3ccc(C#N)cc3)N(C3CCCC3)C=C2C1=O (stereo not drawn)	59	31	34	36*	2
CC(C)N1C(=O)S/C(=C/c2ccccc2OCc2ccc(C(=O)O)cc2)C1=O	2	11	6	17	69*
CCn1c(SCC(=O)Nc2ccc(OC)c(OC)c2)nnc1-c1ccco1	-9	11	10	3	4
CCCc1nn(C)c2c(=O)[nH]c(-c3cc(S(=O)(=O)N(CCO)CCO)ccc3OCC)nc12	-3	63*	-4	-2	-4
N#CC1=C(N)Oc2cc(O)ccc2C1c1cccs1 (stereo not drawn)	12	-18	-14	2	2
OC[C@@H]1CN(Cc2ccccc2)C[C@H](n2cnc3c(N4CCN(c5ccccc5)CC4)ncnc32)O1	/	/	0	/	/
Nc1cc(C(=O)O)ccc1Nc1ccc(F)c(F)c1	65*	6	3	35*	-1
CC1(OC(=O)C2CCCC2)C(=O)C=C2C=C(c3ccsc3)OC=C2C1=O (stereo not drawn)	40	9	-46	33	12
O=C(Nc1nc(-c2ccccc2)cs1)c1ccc2c(c1)S(=O)(=O)c1ccccc1C2=O	-13	-7	12	1	86*
COc1ccc(C(=O)CSc2nnc(-c3ccco3)n2C)cc1	-1	-3	-3	7	10

High-throughput results deposited in PubChem BioAssay by Sanford-Burnham Center for Chemical Genomics.
